Laboratory results: PubChem BioAssay (NCI)
The panel holds about 79,000 compounds, 15% with a hit somewhere; the sample as a whole holds those more often. Activity calls are given as the source filed them. Cut-off read from the data, not from the text of the source: active = growth inhibition above about 70%; inactive = the rest.

How the values were obtained:
[1] = NCI Yeast Anticancer Drug Screen. Data for the rad52 strain (AID 147);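 note: 0% = growth of vehicle-treated control cultures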; settings: S. cerevisiae rad52 mutant growth inhibition, active compounds read high
Outline: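 Read-out: growth inhibition versus vehicle-treated controls. Cells were a DNA repair-deficient yeast strain treated with compounds.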

[2] = NCI Yeast Anticancer Drug Screen. Data for the wt1 strain (AID 149);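 note: 0% = growth of vehicle-treated wt1 cultures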; settings: S. cerevisiae wt1 strain (SPY 50644) growth inhibition, active compounds read high
Outline: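 Measured: growth of wt1 yeast under compound versus vehicle treatment, reported as inhibition.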

[3] = NCI Yeast Anticancer Drug Screen. Data for the rad50EPP+ strain (AID 151);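 note: 0% = growth of vehicle-treated control cultures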; settings: S. cerevisiae rad50 mutant strain, active compounds read high
Outline: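 Growth inhibition read against vehicle controls in rad50EPP+ yeast, a strain altered in DNA damage repair, after compound exposure.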

[4] = NCI Yeast Anticancer Drug Screen. Data for the mgt1 strain (AID 153); settings: S. cerevisiae mgt1 mutant growth inhibition, active compounds read high
Outline: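 mgt1 yeast grown with test compound; read-out is growth inhibition versus vehicle-treated cultures.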

[5] = NCI Yeast Anticancer Drug Screen. Data for the rad50 strain (AID 155);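 note: 0% = growth of vehicle-only cultures of the same strain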; settings: S. cerevisiae rad50 strain growth inhibition, active compounds read high
Outline: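 Growth of the mutant yeast was measured after compound exposure and referenced to vehicle-treated cultures.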

[6] = NCI Yeast Anticancer Drug Screen. Data for the mec2-1 strain (AID 157); settings: S. cerevisiae mec2-1 strain, active compounds read high
Outline: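 Yeast mec2-1 mutant treated with compound. Readout: growth inhibition vs vehicle controls.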

[7] = NCI Yeast Anticancer Drug Screen. Data for the rad14 strain (AID 159);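 note: 0% = growth of vehicle-treated control cultures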; settings: S. cerevisiae rad14 strain growth inhibition, active compounds read high
Outline: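 Here, inhibition of yeast growth was measured after compound exposure, using a strain with a genetic defect in DNA damage repair and vehicle-treated cultures as the reference.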

[8] = NCI Yeast Anticancer Drug Screen. Data for the sgs1 mgt1 strain (AID 161);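 note: 0% = growth of cultures given vehicle only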; settings: S. cerevisiae sgs1 mgt1 strain, active compounds read high
Outline: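 Inhibition of yeast growth, normalised to vehicle-treated controls, is reported for a strain bearing genetic alterations in DNA damage repair.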

[9] = NCI Yeast Anticancer Drug Screen. Data for the CLN2oe strain (AID 163);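 note: 0% = growth of vehicle-only control cultures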; settings: S. cerevisiae CLN2oe strain, active compounds read high
Outline: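 Read-out: yeast growth inhibition, expressed relative to vehicle-only controls. The strain bears an engineered cell-cycle alteration.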

[10] = NCI Yeast Anticancer Drug Screen. Data for the cln2 rad14 strain (AID 165);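 note: 0% = growth equal to vehicle treated cultures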; settings: S. cerevisiae cln2 rad14 strain, active compounds read high
Outline: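 cln2 rad14 yeast strain; compound exposure; growth inhibition read vs vehicle controls.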

[11] = NCI Yeast Anticancer Drug Screen. Data for the bub3 strain (AID 167); settings: S. cerevisiae bub3 mutant strain, active compounds read high
Outline: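 Whole-cell yeast assay. The mutant strain was incubated with compounds, and growth inhibition was determined by comparison with vehicle-treated cells.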

[12] = NCI Yeast Anticancer Drug Screen. Data for the wt2 strain (AID 169);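 note: 0% = growth of vehicle-treated yeast cultures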; settings: S. cerevisiae wt2 strain growth inhibition, active compounds read high
Outline: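 Read-out: growth inhibition versus vehicle-treated control cultures after compound exposure of the yeast strain.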

[13] = NCI Yeast Anticancer Drug Screen. Data for the mlh1 strain (AID 171);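 note: 0% = growth of vehicle-treated control cultures of the same strain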; settings: S. cerevisiae mlh1 strain growth inhibition, active compounds read high
Outline: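 Read-out: growth inhibition versus vehicle controls. Strain: engineered yeast with a defined DNA repair or cell cycle defect, compound-treated.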

[14] = NCI Yeast Anticancer Drug Screen. Data for the sgs1 strain (AID 173);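 note: 0% = growth of vehicle-only control cultures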; settings: S. cerevisiae sgs1 mutant, active compounds read high
Outline: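 Read-out: yeast growth inhibition relative to vehicle controls, following compound exposure of a strain with a defined DNA repair/cell cycle alteration.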

[15] = NCI Yeast Anticancer Drug Screen. Data for the mlh1 rad18 strain (AID 175); settings: S. cerevisiae mlh1 rad18 strain growth inhibition, active compounds read high
Outline: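 Yeast w/ defined DNA-repair lesions; compound exposure; growth vs vehicle controls → % inhibition.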

[16] = NCI Yeast Anticancer Drug Screen. Data for the rad18 strain (AID 177); settings: S. cerevisiae rad18 mutant growth inhibition, active compounds read high
Outline: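 Readout: growth inhibition vs vehicle controls. Cells: genetically altered yeast strain, DNA repair defect.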

[17] = at 5.0 µM (retest, dose inferred, filed as 0.5)
[18] = at 50.0 µM (retest, dose inferred, filed as 5.0)

Measured: growth inhibition

O=c1ccc2ccccc2c2ccccc12
active: [1]; at 33.0 µM 97% | [1]; at 100.0 µM 99% | [2]; at 11.0 µM 76% | [2]; at 33.0 µM 98% | [2]; at 100.0 µM 99% | [3]; at 33.0 µM 95% | [3]; at 100.0 µM 99% | [4]; at 11.0 µM 79% | [4]; at 33.0 µM 99% | [4]; at 100.0 µM 99% | [5]; at 33.0 µM 97% | [5]; [18] 98% | [5]; at 50.0 µM 90.9% | [5]; at 100.0 µM 97% | [6]; at 11.0 µM 82% | [6]; at 33.0 µM 99% | [6]; [18] 99% | [6]; at 50.0 µM 93.9% | [6]; at 100.0 µM 100% | [7]; at 33.0 µM 98% | [7]; at 100.0 µM 97% | [8]; [18] 98% | [8]; at 50.0 µM 91.6% | [9]; at 11.0 µM 87% | [9]; at 33.0 µM 100% | [9]; at 100.0 µM 100% | [10]; [18] 99% | [10]; at 50.0 µM 90.4% | [11]; at 11.0 µM 88% | [11]; at 33.0 µM 98% | [11]; [18] 99% | [11]; at 50.0 µM 90.6% | [11]; at 100.0 µM 98% | [12]; at 33.0 µM 98% | [12]; at 100.0 µM 99% | [13]; at 11.0 µM 83% | [13]; at 33.0 µM 99% | [13]; at 100.0 µM 99% | [14]; at 33.0 µM 98% | [14]; at 100.0 µM 98% | [15]; [18] 99% | [15]; at 50.0 µM 90.9% | [16]; at 11.0 µM 76% | [16]; at 33.0 µM 97% | [16]; at 100.0 µM 97%
inactive: [1]; at 1.2 µM -49% | [1]; at 3.7 µM -33% | [1]; at 11.0 µM 52% | [2]; at 1.2 µM -17% | [2]; at 3.7 µM 18% | [3]; at 1.2 µM -4% | [3]; at 3.7 µM 13% | [3]; at 11.0 µM 46% | [4]; at 1.2 µM 3% | [4]; at 3.7 µM 21% | [5]; at 1.2 µM -13% | [5]; at 3.7 µM 7% | [5]; [17] -2% | [5]; at 11.0 µM 66% | [6]; at 1.2 µM -3% | [6]; at 3.7 µM 22% | [6]; [17] 1% | [7]; at 1.2 µM -9% | [7]; at 3.7 µM 1% | [7]; at 11.0 µM 63% | [8]; [17] 6% | [9]; at 1.2 µM 20% | [9]; at 3.7 µM 25% | [10]; [17] 5% | [11]; at 1.2 µM 5% | [11]; at 3.7 µM 47% | [11]; [17] 50% | [12]; at 1.2 µM -27% | [12]; at 3.7 µM 2% | [12]; at 11.0 µM 69% | [13]; at 1.2 µM 15% | [13]; at 3.7 µM 55% | [14]; at 1.2 µM -2% | [14]; at 3.7 µM 12% | [14]; at 11.0 µM 69% | [15]; [17] 39% | [16]; at 1.2 µM -4% | [16]; at 3.7 µM -3%

O=C1OC(OC/C(Br)=C(\Br)COC2OC(=O)C(Cl)=C2Cl)C(Cl)=C1Cl (stereo unspecified)
active: [5]; [18] 91% | [5]; at 50.0 µM 98.7% | [6]; [18] 98% | [6]; at 50.0 µM 96.1% | [8]; [18] 99% | [8]; at 50.0 µM 93.1% | [10]; [18] 96% | [11]; [18] 93% | [11]; at 50.0 µM 93.6% | [15]; [18] 96% | [15]; at 50.0 µM 94.3%
inactive: [1]; at 1.2 µM 0% | [1]; at 3.7 µM 2% | [1]; at 11.0 µM 3% | [1]; at 33.0 µM 5% | [1]; at 100.0 µM 15% | [2]; at 1.2 µM 0% | [2]; at 3.7 µM 0% | [2]; at 11.0 µM 2% | [2]; at 33.0 µM 8% | [2]; at 100.0 µM 18% | [3]; at 1.2 µM -1% | [3]; at 3.7 µM 1% | [3]; at 11.0 µM 3% | [3]; at 33.0 µM 6% | [3]; at 100.0 µM 16% | [4]; at 1.2 µM -5% | [4]; at 3.7 µM -1% | [4]; at 11.0 µM 2% | [4]; at 33.0 µM 3% | [4]; at 100.0 µM 9% | [5]; at 1.2 µM 0% | [5]; at 3.7 µM 1% | [5]; [17] 37% | [5]; at 11.0 µM 0% | [5]; at 33.0 µM 7% | [5]; at 100.0 µM 15% | [6]; at 1.2 µM -2% | [6]; at 3.7 µM 2% | [6]; [17] 20% | [6]; at 11.0 µM 5% | [6]; at 33.0 µM 13% | [6]; at 100.0 µM 26% | [7]; at 1.2 µM 1% | [7]; at 3.7 µM 2% | [7]; at 11.0 µM 4% | [7]; at 33.0 µM 9% | [7]; at 100.0 µM 16% | [8]; [17] 39% | [9]; at 1.2 µM -2% | [9]; at 3.7 µM -1% | [9]; at 11.0 µM 2% | [9]; at 33.0 µM 9% | [9]; at 100.0 µM 14% | [10]; [17] 17% | [10]; at 50.0 µM 57.6% | [11]; at 1.2 µM 0% | [11]; at 3.7 µM -2% | [11]; [17] 13% | [11]; at 11.0 µM -4% | [11]; at 33.0 µM 1% | [11]; at 100.0 µM 16% | [12]; at 1.2 µM -1% | [12]; at 3.7 µM -2% | [12]; at 11.0 µM 0% | [12]; at 33.0 µM 3% | [12]; at 100.0 µM 10% | [13]; at 1.2 µM -1% | [13]; at 3.7 µM 0% | [13]; at 11.0 µM 2% | [13]; at 33.0 µM 4% | [13]; at 100.0 µM 12% | [14]; at 1.2 µM -1% | [14]; at 3.7 µM 0% | [14]; at 11.0 µM 0% | [14]; at 33.0 µM 6% | [14]; at 100.0 µM 20% | [15]; [17] 53% | [16]; at 1.2 µM 1% | [16]; at 3.7 µM 3% | [16]; at 11.0 µM 9% | [16]; at 33.0 µM 24% | [16]; at 100.0 µM 60%
